Test results from ChEMBL document CHEMBL3988442, “University of Dundee, Small-Polar-MMV Screening Library” (2021).
For some of these results: Potency and affinity values are given separately.

Assays:
Parameters in all cases: scale not given: direction of the effect not stated beside the values
[1] = biological target: Protein translocase subunit SecA (Escherichia coli (strain K12)) (UniProt P10408); experiment: Assay to Identify E. coli SecA ATPase Inhibitors; assay type: functional; settings: 30 µM
Protein translocase subunit SecA (Escherichia coli (strain K12)), sequence (P10408 whole entry): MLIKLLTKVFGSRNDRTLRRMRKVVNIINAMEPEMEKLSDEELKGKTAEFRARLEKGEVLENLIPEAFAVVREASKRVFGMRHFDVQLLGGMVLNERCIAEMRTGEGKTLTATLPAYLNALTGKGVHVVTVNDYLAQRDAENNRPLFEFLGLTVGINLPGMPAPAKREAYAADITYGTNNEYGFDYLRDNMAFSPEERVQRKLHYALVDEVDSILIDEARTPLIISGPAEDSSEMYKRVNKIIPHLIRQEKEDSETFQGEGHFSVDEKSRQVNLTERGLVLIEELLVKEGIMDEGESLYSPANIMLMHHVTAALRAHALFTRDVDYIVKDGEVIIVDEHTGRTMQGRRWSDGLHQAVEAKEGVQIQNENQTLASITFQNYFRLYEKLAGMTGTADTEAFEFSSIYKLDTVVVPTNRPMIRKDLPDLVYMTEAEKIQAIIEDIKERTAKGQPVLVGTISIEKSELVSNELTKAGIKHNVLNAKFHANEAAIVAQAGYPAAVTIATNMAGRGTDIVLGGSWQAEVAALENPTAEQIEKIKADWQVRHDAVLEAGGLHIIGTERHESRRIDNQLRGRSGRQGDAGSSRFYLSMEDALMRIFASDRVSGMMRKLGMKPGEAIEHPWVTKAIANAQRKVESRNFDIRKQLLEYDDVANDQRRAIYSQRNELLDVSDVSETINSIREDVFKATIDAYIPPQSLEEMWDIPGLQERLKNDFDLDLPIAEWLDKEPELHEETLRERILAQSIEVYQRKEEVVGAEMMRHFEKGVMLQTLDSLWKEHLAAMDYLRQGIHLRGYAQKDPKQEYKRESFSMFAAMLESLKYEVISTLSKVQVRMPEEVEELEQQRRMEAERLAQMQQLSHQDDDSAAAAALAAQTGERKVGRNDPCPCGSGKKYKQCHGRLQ

[2] = biological target: T1, Ubiquitin-activating enzyme e1, putative (Leishmania donovani (strain BPK282A1)) (UniProt E9BSI1); experiment: Leishmania donovani Ubiquitin Activating Enzyme (LdE1); assay type: functional; settings: 30 µM
T1 sequence (whole entry): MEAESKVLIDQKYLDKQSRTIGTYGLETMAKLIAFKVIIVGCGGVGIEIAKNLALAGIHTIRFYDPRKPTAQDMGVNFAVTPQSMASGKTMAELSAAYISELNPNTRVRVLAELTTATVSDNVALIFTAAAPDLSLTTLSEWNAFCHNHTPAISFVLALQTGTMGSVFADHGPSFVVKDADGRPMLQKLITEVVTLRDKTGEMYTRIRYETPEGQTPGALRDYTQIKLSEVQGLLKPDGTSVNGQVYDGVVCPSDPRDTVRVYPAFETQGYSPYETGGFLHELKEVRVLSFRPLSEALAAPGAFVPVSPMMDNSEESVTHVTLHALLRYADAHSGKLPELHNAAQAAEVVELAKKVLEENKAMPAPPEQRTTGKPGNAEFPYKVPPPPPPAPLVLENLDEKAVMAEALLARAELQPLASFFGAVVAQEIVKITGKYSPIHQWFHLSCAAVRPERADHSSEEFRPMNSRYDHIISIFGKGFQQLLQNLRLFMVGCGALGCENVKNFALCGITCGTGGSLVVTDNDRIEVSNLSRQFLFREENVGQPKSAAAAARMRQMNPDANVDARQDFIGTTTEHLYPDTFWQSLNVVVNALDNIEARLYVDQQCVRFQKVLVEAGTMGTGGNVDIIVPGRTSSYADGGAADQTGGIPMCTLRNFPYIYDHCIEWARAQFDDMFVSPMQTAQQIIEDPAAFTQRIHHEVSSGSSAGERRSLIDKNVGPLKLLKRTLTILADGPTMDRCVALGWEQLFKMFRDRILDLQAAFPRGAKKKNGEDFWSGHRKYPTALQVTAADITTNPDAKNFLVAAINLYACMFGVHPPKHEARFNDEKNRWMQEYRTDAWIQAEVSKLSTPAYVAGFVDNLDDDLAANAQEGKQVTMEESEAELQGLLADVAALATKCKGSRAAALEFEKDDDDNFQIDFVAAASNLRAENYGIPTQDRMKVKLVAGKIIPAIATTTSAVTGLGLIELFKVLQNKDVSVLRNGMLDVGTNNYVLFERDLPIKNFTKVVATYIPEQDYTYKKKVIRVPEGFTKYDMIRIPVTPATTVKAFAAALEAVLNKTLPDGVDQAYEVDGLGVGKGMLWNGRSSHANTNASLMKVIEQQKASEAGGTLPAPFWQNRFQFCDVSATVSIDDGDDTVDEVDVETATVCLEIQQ

[3] = biological target: AMP-activated protein kinase, AMPK (Homo sapiens) (UniProt P54646+O43741+P54619+Q9UGJ0+Q9Y478+Q13131+Q9UGI9); experiment: AMP-dependent Kinase enzyme assay. An in vitro enzyme assay that detects ADP turnover that is directly proportional to AMPK activity. This uses naive AMPK that is activated during the assay with MK-8722; assay type: functional; settings: 30 µM
[4] = biological target: Sialic acid-binding Ig-like lectin 9 (Homo sapiens) (UniProt Q9Y336); experiment: Hs-Siglec9 ALPHAscreen SOP 20170721; settings: 10 µM
Sialic acid-binding Ig-like lectin 9 (Homo sapiens), sequence (Q9Y336 whole entry): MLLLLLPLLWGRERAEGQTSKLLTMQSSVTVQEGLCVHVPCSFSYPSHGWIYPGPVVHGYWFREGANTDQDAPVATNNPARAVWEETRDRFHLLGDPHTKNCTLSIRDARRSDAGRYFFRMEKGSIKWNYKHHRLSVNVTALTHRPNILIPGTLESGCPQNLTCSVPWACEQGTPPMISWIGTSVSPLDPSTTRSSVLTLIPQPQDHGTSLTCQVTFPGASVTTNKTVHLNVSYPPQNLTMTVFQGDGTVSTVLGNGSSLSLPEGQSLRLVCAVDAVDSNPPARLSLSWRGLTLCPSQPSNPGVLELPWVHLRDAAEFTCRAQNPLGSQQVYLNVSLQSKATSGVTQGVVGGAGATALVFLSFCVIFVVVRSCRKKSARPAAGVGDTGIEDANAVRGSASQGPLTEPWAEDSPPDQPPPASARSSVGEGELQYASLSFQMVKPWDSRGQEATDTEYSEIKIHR

Trypanosoma cruzi = experiment: Trypanosoma cruzi phosphomannomutase and mannose-1-phosphate guanylyltransferase assay; assay type: functional; settings: 10 µM
[5] = biological target: T2, Arginase-2, mitochondrial (Homo sapiens) (UniProt P78540); experiment: in vitro enzyme assay to detect the production of urea directly proportional to the activity of Arginase II; assay type: functional; settings: 33.3 µM; also: in the data most compounds retested in dose-response had high values
T2 sequence (whole entry): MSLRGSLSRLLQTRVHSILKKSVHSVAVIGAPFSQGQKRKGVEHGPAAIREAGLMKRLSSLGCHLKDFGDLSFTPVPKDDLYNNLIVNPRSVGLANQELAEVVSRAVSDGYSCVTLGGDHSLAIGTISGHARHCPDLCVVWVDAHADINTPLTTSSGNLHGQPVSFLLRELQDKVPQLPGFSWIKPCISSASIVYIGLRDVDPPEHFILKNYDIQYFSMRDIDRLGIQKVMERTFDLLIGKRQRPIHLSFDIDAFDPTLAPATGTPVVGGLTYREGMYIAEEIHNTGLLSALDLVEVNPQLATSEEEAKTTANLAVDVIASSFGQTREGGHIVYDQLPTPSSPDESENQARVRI

[6] = biological target: T3, Proteasome subunit beta (Trypanosoma cruzi) (UniProt O96673); experiment: Trypanosoma cruzi proteasome chymotrypsin-like activity (TcProtChymo) assay.; also: in the data most compounds retested in dose-response had high values; assay type: functional; settings: 9.37 µM
T3 sequence (whole entry): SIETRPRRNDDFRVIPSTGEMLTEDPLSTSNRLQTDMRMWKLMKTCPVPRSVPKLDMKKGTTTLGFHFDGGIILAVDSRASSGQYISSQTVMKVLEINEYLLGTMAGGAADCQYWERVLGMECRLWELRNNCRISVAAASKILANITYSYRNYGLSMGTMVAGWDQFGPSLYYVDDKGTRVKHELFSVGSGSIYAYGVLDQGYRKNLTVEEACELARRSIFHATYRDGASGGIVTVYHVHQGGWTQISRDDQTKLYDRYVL

Homo sapiens = organism: Homo sapiens; experiment: To identify inhibition of the IFN signalling (Jak-Stat) pathway via expression of an eGFP reporter gene under the control of an IFN-stimulated response element (ISRE) containing MxA promoter.; assay type: functional; settings: 30 µM
[7] = biological target: T4, Tyrosyl-tRNA synthetase, putative (Trypanosoma cruzi (strain CL Brener)) (UniProt Q4DSP6); experiment: Trypanosoma cruzi tyrosyl tRNA synthetase (TcYRS) _High Tyrosine SOP; assay type: functional; settings: 30 µM; also: in the data most compounds retested in dose-response had high values
T4 sequence (whole entry): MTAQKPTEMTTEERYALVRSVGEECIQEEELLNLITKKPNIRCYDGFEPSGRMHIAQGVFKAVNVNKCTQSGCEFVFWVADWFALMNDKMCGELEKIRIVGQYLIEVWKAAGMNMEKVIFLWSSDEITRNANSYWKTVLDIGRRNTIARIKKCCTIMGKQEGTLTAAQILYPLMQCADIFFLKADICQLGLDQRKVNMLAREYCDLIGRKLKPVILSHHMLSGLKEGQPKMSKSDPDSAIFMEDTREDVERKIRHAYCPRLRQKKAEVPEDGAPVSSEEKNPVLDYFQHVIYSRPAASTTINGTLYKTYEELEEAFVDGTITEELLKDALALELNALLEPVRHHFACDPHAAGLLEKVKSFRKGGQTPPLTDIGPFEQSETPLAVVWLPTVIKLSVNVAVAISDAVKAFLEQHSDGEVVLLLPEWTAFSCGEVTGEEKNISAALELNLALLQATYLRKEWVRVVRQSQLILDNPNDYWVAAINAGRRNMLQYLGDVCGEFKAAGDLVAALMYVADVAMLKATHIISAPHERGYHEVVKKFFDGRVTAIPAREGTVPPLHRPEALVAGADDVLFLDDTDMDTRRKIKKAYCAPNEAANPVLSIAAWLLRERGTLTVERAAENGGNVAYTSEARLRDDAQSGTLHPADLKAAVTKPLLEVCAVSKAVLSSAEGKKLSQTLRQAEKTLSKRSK

[8] = biological target: T4, Tyrosyl-tRNA synthetase, putative (Trypanosoma cruzi (strain CL Brener)); experiment: Trypanosoma cruzi tyrosyl tRNA synthetase (TcYRS) SOP; assay type: functional; settings: 30 µM
[9] = biological target: Chromo domain-containing protein 1 (Saccharomyces cerevisiae (strain ATCC 204508 / S288c) (Baker's yeast)) (UniProt P32657); experiment: ScCHD-1 Enzyme Inhibition Assay; assay type: functional; settings: 30 µM; also: in the data most compounds retested in dose-response had high values
Chromo domain-containing protein 1 (Saccharomyces cerevisiae (strain ATCC 204508 / S288c) (Baker's yeast)), sequence (P32657 whole entry, the tested form may be a part): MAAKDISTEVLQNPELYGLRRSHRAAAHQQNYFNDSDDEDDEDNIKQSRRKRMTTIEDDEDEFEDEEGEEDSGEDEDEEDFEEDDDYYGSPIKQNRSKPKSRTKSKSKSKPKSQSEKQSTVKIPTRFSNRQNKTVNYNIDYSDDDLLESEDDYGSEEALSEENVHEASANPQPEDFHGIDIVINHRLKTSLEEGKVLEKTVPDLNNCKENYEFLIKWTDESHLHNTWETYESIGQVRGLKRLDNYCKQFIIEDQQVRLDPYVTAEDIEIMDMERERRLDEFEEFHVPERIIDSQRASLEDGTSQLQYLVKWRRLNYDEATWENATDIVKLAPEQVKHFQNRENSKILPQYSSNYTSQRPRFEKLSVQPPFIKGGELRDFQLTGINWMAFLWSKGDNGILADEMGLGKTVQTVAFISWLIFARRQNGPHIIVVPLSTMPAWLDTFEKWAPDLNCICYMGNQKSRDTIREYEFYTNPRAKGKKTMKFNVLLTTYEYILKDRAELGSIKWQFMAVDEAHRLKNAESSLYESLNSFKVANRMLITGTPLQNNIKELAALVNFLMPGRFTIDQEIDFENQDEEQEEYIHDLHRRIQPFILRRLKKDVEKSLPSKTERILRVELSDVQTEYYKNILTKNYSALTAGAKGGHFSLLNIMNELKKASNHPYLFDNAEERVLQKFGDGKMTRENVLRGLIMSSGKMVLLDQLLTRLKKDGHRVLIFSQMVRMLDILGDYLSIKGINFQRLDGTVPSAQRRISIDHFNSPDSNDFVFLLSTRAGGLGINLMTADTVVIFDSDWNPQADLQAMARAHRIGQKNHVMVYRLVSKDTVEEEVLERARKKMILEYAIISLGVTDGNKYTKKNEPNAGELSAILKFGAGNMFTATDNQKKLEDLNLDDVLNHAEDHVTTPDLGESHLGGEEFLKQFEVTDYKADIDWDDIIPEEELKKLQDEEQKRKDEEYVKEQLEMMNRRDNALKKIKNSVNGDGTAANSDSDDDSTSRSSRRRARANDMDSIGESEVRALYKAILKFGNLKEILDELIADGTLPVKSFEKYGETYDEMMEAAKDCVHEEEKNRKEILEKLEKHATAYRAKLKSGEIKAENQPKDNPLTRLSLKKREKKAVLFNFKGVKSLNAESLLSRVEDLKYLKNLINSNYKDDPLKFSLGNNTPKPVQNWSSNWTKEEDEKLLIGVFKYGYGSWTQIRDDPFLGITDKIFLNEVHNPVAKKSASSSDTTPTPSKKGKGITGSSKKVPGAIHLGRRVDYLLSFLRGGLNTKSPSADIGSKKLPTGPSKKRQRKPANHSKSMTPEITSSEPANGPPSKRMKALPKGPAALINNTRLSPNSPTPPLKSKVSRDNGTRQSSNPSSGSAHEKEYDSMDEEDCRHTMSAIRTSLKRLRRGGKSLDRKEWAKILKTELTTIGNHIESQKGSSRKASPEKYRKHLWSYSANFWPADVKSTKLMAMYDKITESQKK

Structure (SMILES)	Percent Effect [1]	Percent Effect [2]	Percent Effect [3]	Percent Effect [4]	Percent Effect (Trypanosoma cruzi)	Percent Effect [5]	Percent Effect [6]	Percent Effect (Homo sapiens)	Percent Effect [7]	Percent Effect [8]	Percent Effect [9]
Cc1cccc(CNC(=O)CNc2cc(CO)ccc2Cl)c1	-6.11%	2.63%	4.86%	-0.518%	-1.27%	1.18%	11%	-4.91%	4.25%	7.79%	-2.84%
CN(C)CC(=O)N1C[C@@H]2CC[C@H](Oc3ccccc3Cl)[C@@H]2C1	-5.55%	-4.05%	9.46%	5.31%	-2.17%	-3.48%	-2.5%	6.65%	-1.07%	3.9%	9.09%
Cc1cc(C2CCCN2CCCc2nc3ccccc3o2)on1 (stereo unspecified)	0.895%	5.41%	-3.23%	0.643%	-3.87%	21.6%	1.62%	2.07%	4.43%	6.17%	-3.04%
Cc1ncsc1C(=O)NC1CCN(Cc2ccc(C#N)cc2)CC1	-4.4%	18.2%	0.609%	12.4%	1.12%	-2.49%	5.74%	32.5%	3.88%	12.2%	-7.46%
CC(=O)NCC(=O)N1Cc2nccn2CC(Cn2cccn2)C1 (stereo unspecified)	-2.33%	-2.7%	5.56%	-2.67%	-5.38%	1.59%	18.6%	3.41%	5.41%	7.69%	-0.528%
CCOc1cccc(C(C)NC(=O)N2CCC(C(N)=O)CC2)c1 (stereo unspecified)	-2.51%	2.7%	-1.93%	5.06%	-1.93%	-0.952%	3.97%	14.3%	3.7%	9.76%	-1.95%
CC(C)c1nn(C)c(N(C)C)c1CNCCC(=O)N(C)C	-2.63%	0%	-11.4%	-2.27%	2.15%	0.719%	5.16%	-16.3%	-0.493%	3.7%	0.33%
CC(CCc1ccco1)NC(=O)Nc1cc(C(F)(F)F)c[nH]c1=O (stereo unspecified)	-8.08%	7.89%	40.7%	3.56%	0.467%	-3.24%	13.1%	17%	7.39%	13.6%	-2%
O=C(CN(C1=NCCCC1)c1ccccc1)c1ccccc1	-3.17%	-2.63%	3.38%	-3.96%	-3.21%	-7.1%	7.96%	-2.85%	-3.19%	-10.4%	-5.81%
Cc1ccsc1C(=O)N1C[C@@H]2CN(Cc3ccoc3)CCO[C@@H]2C1	1.09%	18.9%	1.36%	-11.6%	5.18%	9.87%	12.7%	-6.4%	6.49%	15.4%	-1.54%
CN(Cc1cnn(-c2ccccc2)n1)CC1CCCN1c1cccnn1 (stereo unspecified)	-3.33%	-36.8%	3.24%	7.96%	5.7%	0.36%	-3.98%	8.95%	8.37%	13.6%	1.47%
